From PubChem
This is a sample that favours compounds with a hit; in the whole collection about 12% have one here.
Lmaj promast = Leishmania major promastigote growth inhibition, primary screen | AID 1063, 2008 | 9% of 200,000 active | Leishmania major promastigotes, resazurin fluorescence viability | inhibition, % at 10 µM; in the data active = inhibition above about 50%;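 also: promastigotes grown with compound for 44 hours at 28 °C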
m-calpain inh = inhibitors of pig calpain II, primary screen, biochemical, fluorogenic peptide substrate, 1536-well | inhibition, % at 16 µM | 0.37% of 220,000 active | purified calpain II, 30 min;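 active = inhibition above about 50%, limit read from the data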
ROMK primary = ROMK potassium channel modulators, primary screen, cell-based, thallium flux, MLSMR library. AID 1918, 2009. Tet-inducible ROMK, thallium flux fluorescence; actives lie on both sides. B-score at 10 µM. ATP-sensitive inward rectifier potassium channel 1 (Homo sapiens), P48048. 2% of 130,000 active;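 active = signal ratio slope over the read window, or its plate-corrected B-score, at least 3 SD from the plate mean, either direction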;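 also: B-score of the F/F0 ratio slope over 7 to 12 s after thallium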
Target sequence (P48048 whole entry, looked up): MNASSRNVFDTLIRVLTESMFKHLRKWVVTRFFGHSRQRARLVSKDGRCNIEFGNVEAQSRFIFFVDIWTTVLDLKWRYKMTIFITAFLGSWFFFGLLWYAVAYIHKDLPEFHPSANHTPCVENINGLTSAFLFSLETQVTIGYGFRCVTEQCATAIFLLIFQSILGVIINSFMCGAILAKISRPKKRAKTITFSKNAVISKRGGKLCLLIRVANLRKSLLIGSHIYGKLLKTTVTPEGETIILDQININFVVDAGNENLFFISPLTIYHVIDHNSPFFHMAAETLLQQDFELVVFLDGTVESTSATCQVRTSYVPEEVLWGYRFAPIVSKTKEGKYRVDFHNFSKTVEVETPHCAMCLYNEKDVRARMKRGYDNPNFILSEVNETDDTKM
Cl transport mod = KCC2 cotransporter modulators, thallium flux, primary screen, cell-based, HEK293 KCC2, FluoZin-2 fluorescence, MLSMR; KCC2 cells, thallium flux FluoZin-2 fluorescence; Solute carrier family 12 member 5 (Homo sapiens), Q9H2X9; AID 1456, 2008; 2.2% of 190,000 active; B-score of Tl+ flux slope (higher = more flux/activation; lower = inhibition) at 10 µM;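 active = thallium flux slope and its plate-corrected score both differing from the plate sample mean at a set confidence after two filtering rounds, in either direction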;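 also: slope of fluorescence scaled to starting intensity during 10 to 20 s after thallium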
WT yeast gro inh = growth inhibition of WT strain, primary screen, mitochondrial fusion inhibitor project, WT and mutant strains, chemical genetic | mitochondrial fusion phenotypic screen | inhibition, % at 10 µM | 2.1% of 190,000 active; in the data active = inhibition above about 58%; tested in S. cerevisiae
KCC2 secondary = KCC2 modulators in sodium-free buffer, confirmation, cell-based, HEK293 KCC2, thallium flux, secondary assay; AID 1713, 2009; normalised thallium flux (F/F0 slope) at 10 µM; FluoZin2 fluorescence; hits give high values; shares compounds with Cl transport mod; 15% of 3,700 active;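 active = thallium flux slope above the same plate's solvent-only control mean plus 3 SD; inconclusive = the two replicate wells disagree; inactive = no significant difference from solvent-only control wells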
KCC2 bumet counter = thallium flux persisting under bumetanide in KCC2 cells, confirmation, counter-screen for KCC2 modulator project, cell-based, HEK293 KCC2, FluoZin2, secondary assay 3; 49% of 3,700 active; normalized thallium flux at 10 µM; shares compounds with Cl transport mod; HEK293-KCC2 + bumetanide/ouabain; hits give high values;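 active = thallium entry rate above the same plate's blocked-transporter control wells by more than 3 SD; inconclusive = the two repeat wells disagree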;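 also: raw slope of fluorescence over initial fluorescence between 10 and 20 s after thallium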
KCC2 sec2 = KCC2 modulators without ouabain present, confirmation, cell-based, HEK293 KCC2, thallium flux, FluoZin2, secondary assay 2; AID 1715, 2009; 23% of 3,700 active; shares compounds with Cl transport mod; normalized thallium flux at 10 µM; thallium flux FluoZin2 fluorescence; actives lie on both sides; F/F0 rise rate, 10–20 s post-thallium;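 active = thallium flux slope more than 3 SD above or below the plate's solvent-only control mean, mostly below; inconclusive = the two repeat wells disagreed; inactive = no significant shift from solvent-only controls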;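 also: raw slope with 0.1% DMSO as baseline and bumetanide as block control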
HEK293 Tl flux = thallium flux modulation in parental HEK cells, confirmation, counter-screen for KCC2 modulator project, cell-based, counterscreen 1; shares compounds with Cl transport mod; HEK293 parental cells, thallium flux FluoZin2, ouabain; baseline-ratio fluorescence slope, 10–20 s after thallium; thallium flux rate (normalised fluorescence) at 10 µM; 46% of 3,700 active;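 active = thallium flux rate significantly above the same plate's solvent-only control wells, beyond their mean plus 3 SD; inconclusive = the two replicate wells gave conflicting results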
KCC2 ouabain = KCC2 inhibitors and activators, ouabain retest, confirmation, HEK-KCC2 cells | shares compounds with Cl transport mod | HEK293-KCC2, thallium flux FluoZin2 fluorescence; bidirectional: low = inhibitor, high = activator | raw Tl+ flux slope (below DMSO = inhibition, above = activation) at 10 µM | 48% of 3,700 active | AID 1717, 2009;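 active = thallium flux slope beyond 3 SD from same-plate DMSO control mean in most replicates, usually higher, sometimes lower; inconclusive = repeat tests gave conflicting results; inactive = no significant difference from controls in most replicates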;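 also: slope of initial-normalized fluorescence between seconds 10 and 20 after thallium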
HEK293 Tl flux2 = native HEK Tl+ uptake effects, second counter-screen – HEK cells, counterscreen 2, counter-screen for KCC2 modulator project, confirmation; AID 1718, 2009; 33% of 3,700 active; thallium flux slope at 10 µM; HEK293 parental, thallium flux FluoZin-2 fluorescence slope; shares compounds with Cl transport mod;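 active = thallium flux slope above the same plate's solvent-control mean plus 3 SD in both duplicate wells; inconclusive = duplicate wells that disagreed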;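 also: run without ouabain in cells lacking the KCC2 cotransporter; slope of fluorescence scaled to its starting value between 10 and 20 s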
* = called active by the depositor; i = inactive; u = inconclusive; x = no result shown.

SMILES	Lmaj promast	m-calpain inh	ROMK primary	Cl transport mod	WT yeast gro inh	KCC2 secondary	KCC2 bumet counter	KCC2 sec2	HEK293 Tl flux	KCC2 ouabain	HEK293 Tl flux2
CCCc1ccc(NS(=O)(=O)c2c(C)oc(C)c2C(=O)OC)cc1	x	-2	x	-0.66	x	x	x	x	x	x	x
S=C(NCCc1ccccc1)N/N=C/c1c(Cl)cccc1Cl	-8	-2	-0.64	7.9*	6	u	0.019*	u	0.015*	0.032*	0.017*
C/C(=N\NC(=O)C(=O)Nc1cc(Cl)ccc1Cl)c1ccncc1	48	10	1.6	-0.36	-13	x	x	x	x	x	x
O=C(NC(=S)Nc1cc(C(F)(F)F)ccc1N1CCOCC1)c1ccco1	x	22	x	89*	x	0.022*	0.11*	0.039	u	0.076*	0.026*
O=C(Cn1cc2c(n1)CCCCC2)Nc1c(F)cc(F)cc1Br	x	-16	-0.082	-0.57	x	x	x	x	x	x	x
COc1cc(CC(=O)Nc2ccc(S(=O)(=O)Nc3ncccn3)cc2)cc(OC)c1OC	10	4	x	-4*	-10	0.0095	0.0063	0.034	0.0095*	0.02	0.012
CCOC(=O)c1cnc(SC)nc1Oc1cccc(NS(=O)(=O)c2ccc(C)cc2)c1	11	10	-0.031	x	-2	x	x	x	x	x	x
CCC(Sc1nc(C)cc(=O)[nH]1)C(=O)Nc1sc2c(c1C#N)CCCC2 (configuration not stated)	-6	-26	-0.6	x	7	0.0061	0.0045	0.026*	0.0065	0.017	0.0098
CS(=O)(=O)N1CCN(C(=S)NCc2ccc(Cl)cc2)CC1	-4	-41	0.2	-0.026	6	x	x	x	x	x	x
Cc1ccc(S(=O)(=O)NCC2CCCO2)cc1[N+](=O)[O-] (configuration not stated)	23	-3	x	-0.048	-19	x	x	x	x	x	x
CCc1ccc(OCCNC(=O)c2ccccc2SCc2ccc(F)cc2)cc1	-2	15	-0.9	-8.8*	-7	0.0082	0.0065	0.023*	0.0065	0.013*	0.0093
CC1CN(C)C(C)C/C1=N\Oc1ccc([N+](=O)[O-])cc1 (configuration not stated)	16	15	-1.1	-0.8	13	x	x	x	x	x	x
O=C(NCCc1c[nH]c2ccccc12)/C(=C/c1cccnc1)NC(=O)c1cccs1	-2	-12	0.026	-0.12	-12	x	x	x	x	x	x
Cc1onc(-c2c(Cl)cccc2Cl)c1C(=O)NC(=S)N1CCOCC1	x	1	x	8.6*	x	0.011*	0.019*	0.029	0.012*	u	0.0099
O=c1c2ccccc2[nH]c(=S)n1Cc1cccs1	29	36	0.02	26*	4	u	0.048*	0.029	0.017*	0.041*	0.012*
COc1ccccc1NC(=O)C(=O)/C=C(\O)c1ccccc1	x	-19	x	73*	x	u	0.088*	0.062*	0.052*	0.064*	0.041*
NNC(=O)CC12CC3CC(C1)CC(n1ncnn1)(C3)C2	-2	3	x	1.8	1	x	x	x	x	x	x
O=[N+]([O-])c1ccc(O)c(C2=NNC(c3ccccc3F)C2)c1 (configuration not stated)	x	-5	x	28*	x	0.0094	0.034*	0.031	0.025*	0.032*	u
COc1ccccc1C(=O)Nc1ccc(C2=NNC(=O)CC2C)cc1 (configuration not stated)	-4	12	0.0045	-0.077	-2	x	x	x	x	x	x
S=c1[nH]nc(Nc2cccc(Cl)c2)s1	-3	-1	-0.5	-5.8*	5	0.0061	0.0051	0.02*	0.0082	u	0.012
CCN(CC)C(=O)C1CC(=O)N(c2ccc(OC)cc2)C1c1ccc(OC)cc1 (configuration not stated)	-8	5	x	-4.1*	-6	0.0062	0.0057*	0.028	0.0082	0.019	0.011
COc1ccc(S(=O)(=O)Nc2ccccc2C(=O)NCc2ccco2)cc1Br	-1	-75	x	-4.1*	7	u	0.0038	0.023*	0.0049*	0.012*	0.0083*
NC1=NS(=O)(=O)NC1c1ccc(Br)cc1 (configuration not stated)	2	9	0.85	-0.14	-1	x	x	x	x	x	x
Cn1c(=O)c2c(nc(N/N=C/c3cccs3)n2Cc2ccccc2)n(C)c1=O	26	-22	x	-0.55	-3	x	x	x	x	x	x
COc1ccc(N2CCN(C(c3nnnn3C3CCCC3)C(C)C)CC2)cc1 (configuration not stated)	-1	-16	-0.36	0.12	2	x	x	x	x	x	x
SMILES	Lmaj promast	m-calpain inh	ROMK primary	Cl transport mod	WT yeast gro inh	KCC2 secondary	KCC2 bumet counter	KCC2 sec2	HEK293 Tl flux	KCC2 ouabain	HEK293 Tl flux2
O=C(Cc1ccc(Cl)cc1)c1c[nH]c(C(=O)NCCCN2CCOCC2)c1	-3	-21	-0.87	-0.53	-20	x	x	x	x	x	x
CSCCC(NC(=O)COc1cccc2ccccc12)C(=O)O (configuration not stated)	x	4	x	-0.032	x	x	x	x	x	x	x
Cc1ccccc1CS(=O)(=O)c1cnc2ccccc2n1	24	-15	0.027	x	-12	x	x	x	x	x	x
COc1ccc(F)cc1S(=O)(=O)N1CCN(Cc2ccc3c(c2)OCO3)CC1	12	23	x	0.8	5	x	x	x	x	x	x
CCOC(=O)c1ccc(N2CN(C3CCCCC3)CNC2=S)cc1	9	-6	0.3	-0.051	-8	0.0073	0.0049	0.03	0.0085	0.019	0.012
COCCCNc1nc2c(-c3ccc(Cl)cc3)nnn2c2ccccc12	-4	i	0.59	-0.032	4	x	x	x	x	x	x
Cc1sc2ncnc(SCC(=O)Nc3nc(-c4ccc(F)c(F)c4)cs3)c2c1C	3	-23	0.45	45*	7	0.026*	0.078*	0.046*	0.04*	0.072*	0.022*
